The source of these data is PubChem BioAssay (NCI).

Compounds without any hit were thinned out: in the full panel of roughly 83,000, 20% have a hit.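 In brief: 96-well plates, 48 h treatment, single concentration, percent growth endpoint.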 Values without a mark were called inactive. The source made the active and inactive calls. Rule for the calls: active = growth percent below 10; inactive = the rest.

Test systems include SK-MEL-2 melanoma; EKVX NSCLC; SN12C renal; UO-31 renal; TK-10 renal; ACHN renal; CAKI-1 renal; A498 renal; CCRF-CEM leukemia; MOLT-4 leukemia; SR leukemia; RPMI-8226 leukemia; OVCAR-8 ovarian; OVCAR-5 ovarian; OVCAR-4 ovarian; SK-OV-3 ovarian; IGROV1 ovarian; OVCAR-3 ovarian; HS 578T breast; NCI/ADR-RES ovarian.
Common to all, as to test: NCI-60 one-dose screen, 48 h (100 = growth as untreated, 0 = no growth, -100 = all killed)
Holding throughout (settings): 10 µM unless noted

In the case of `NC(N)=NC1CCCCC1`, the growth in the assay with SK-MEL-2 melanoma is 101%; with EKVX NSCLC, 93%; with SN12C renal it was 103%; in the assay on UO-31 renal it was 84.7%; with TK-10 renal, 84.1%; in the assay with ACHN renal, 103%. In addition, the growth in the assay with CAKI-1 renal is 93.9%; in the assay on A498 renal, 98.1%; with CCRF-CEM leukemia it was 90.3%; in the assay on MOLT-4 leukemia it was 92.5%; in the assay on SR leukemia, 92.6%; in the assay on RPMI-8226 leukemia, 85.6%. The growth with OVCAR-8 ovarian was 98.5%; with OVCAR-5 ovarian, 109%; in the assay with OVCAR-4 ovarian, 105%; with SK-OV-3 ovarian it was 107%; in the assay on IGROV1 ovarian, 107%; in the assay with OVCAR-3 ovarian it was -50.3% (active). In addition, the growth with HS 578T breast is 107%.
Take `COc1cc(-c2nc(-c3ccc(-c4nc5ccc(F)cc5[nH]4)cc3)no2)cc(OC)c1OC`: the growth is 55.6% with SK-MEL-2 melanoma; 46.9% with EKVX NSCLC; 66.1% in the assay with SN12C renal; 19.8% in the assay with UO-31 renal; 93% with TK-10 renal; 36.7% in the assay with ACHN renal. Further, the growth is 47.3% with CAKI-1 renal; 71.2% in the assay on A498 renal; 8.61% (active) in the assay on CCRF-CEM leukemia; 21.1% in the assay with MOLT-4 leukemia; 32.5% with SR leukemia; -15.3% (active) with RPMI-8226 leukemia. In addition, the growth is 5.86% (active) with OVCAR-8 ovarian; 72.9% in the assay with OVCAR-5 ovarian; 30.9% in the assay with OVCAR-4 ovarian; 85.5% with SK-OV-3 ovarian; 47.3% in the assay on IGROV1 ovarian; 36.6% with OVCAR-3 ovarian. Moreover, the growth was 30.5% in the assay with HS 578T breast and 13.3% in the assay on NCI/ADR-RES ovarian.
Consider `NC(=O)c1ccc[n+](Cc2ccccc2)c1`, for which the growth with SK-MEL-2 melanoma was 110%; in the assay with EKVX NSCLC, 94%; in the assay with SN12C renal, 101%; in the assay with UO-31 renal it was 93.8%; in the assay on TK-10 renal it was 108%; with ACHN renal, 103%. In addition, the growth in the assay on CAKI-1 renal is 97.9%; with A498 renal, 74.5%; with CCRF-CEM leukemia it was 93.9%; in the assay on MOLT-4 leukemia, 49%; in the assay on SR leukemia, 109%; in the assay on RPMI-8226 leukemia, 89.9%. Moreover, the growth is 103% in the assay with OVCAR-8 ovarian; 96.2% in the assay with OVCAR-5 ovarian; 102% with OVCAR-4 ovarian; 113% in the assay with SK-OV-3 ovarian; 111% in the assay on IGROV1 ovarian; 107% with OVCAR-3 ovarian. Also, the growth in the assay on HS 578T breast is 98.5%.
Consider `COC(=O)OC1C(O[C@H]2C[C@H]3[C@@H]4CC=C5C[C@@H](O)CC[C@]5(C)[C@H]4CC[C@]3(C)[C@H]2[C@H](C)C(=O)CCC(C)C)OCC(O)C1OC1OCC(O)C(O)C1OC(=O)c1ccc(OC)cc1` (stereo partly specified), for which the growth with SK-MEL-2 melanoma is -46.1% (active); in the assay with EKVX NSCLC, 14.3%; with SN12C renal it was 43.4%; in the assay with UO-31 renal, -40.4% (active); in the assay with TK-10 renal it was 0.902% (active); in the assay on ACHN renal, 31.6%. In addition, the growth in the assay on CAKI-1 renal was -16.6% (active); in the assay with A498 renal it was -74% (active); in the assay with CCRF-CEM leukemia, -25.9% (active); with MOLT-4 leukemia it was -36.5% (active); in the assay with SR leukemia, 2.6% (active); in the assay on RPMI-8226 leukemia, -40.7% (active). For the same compound, the growth in the assay on OVCAR-8 ovarian is 26.8%; with OVCAR-5 ovarian, 31.2%; in the assay on OVCAR-4 ovarian it was 57.1%; with SK-OV-3 ovarian, -44.5% (active); in the assay with IGROV1 ovarian, 29.5%; in the assay with OVCAR-3 ovarian, 58.1%. Also, the growth with HS 578T breast was -16.5% (active).
On to `CCC1N=C(N)N=C(N)N1c1ccc(Cl)cc1` (stereo unspecified), for which the growth in the assay on SK-MEL-2 melanoma was 100%; in the assay with EKVX NSCLC, 68.4%; in the assay with SN12C renal, 96.9%; with UO-31 renal it was 89%; in the assay with TK-10 renal it was 97%; in the assay with ACHN renal, 108%. In addition, the growth in the assay with CAKI-1 renal was 96.3%; in the assay on A498 renal it was 77.1%; in the assay on CCRF-CEM leukemia it was 107%; in the assay on MOLT-4 leukemia it was 79.6%; with SR leukemia it was 88.9%; in the assay with RPMI-8226 leukemia it was 87.5%. Besides, the growth in the assay with OVCAR-8 ovarian is 74.4%; in the assay with OVCAR-5 ovarian it was 119%; in the assay on OVCAR-4 ovarian, 103%; in the assay with SK-OV-3 ovarian, 108%; with IGROV1 ovarian, 66.6%; in the assay with OVCAR-3 ovarian, 104%. Further, in the assay with HS 578T breast, the growth is 97%.
Consider `Cc1ccccc1Nc1n[nH]c(Cc2ccccc2)n1`, for which the growth is 83.8% with SK-MEL-2 melanoma; 103% in the assay with EKVX NSCLC; 104% with SN12C renal; 86% in the assay on UO-31 renal; 90% in the assay on TK-10 renal; 106% with ACHN renal. The growth is 101% with CAKI-1 renal; 102% with A498 renal; 97.8% in the assay on CCRF-CEM leukemia; 70.2% in the assay with MOLT-4 leukemia; 99.7% with SR leukemia; 93.8% in the assay with RPMI-8226 leukemia. In addition, the growth in the assay on OVCAR-8 ovarian was 98.1%; with OVCAR-5 ovarian it was 111%; in the assay with OVCAR-4 ovarian, 112%; with SK-OV-3 ovarian it was 105%; in the assay on IGROV1 ovarian, 107%; in the assay on OVCAR-3 ovarian it was 106%. The growth with HS 578T breast is 98.9%; in the assay on NCI/ADR-RES ovarian, 106%.
`CSC1=N/C(=C\c2cccc(OCc3ccc(Cl)cc3)c2)C(=O)N1`: the growth in the assay with SK-MEL-2 melanoma was 87.9%; in the assay on EKVX NSCLC it was 75.5%; with SN12C renal it was 80.9%; with UO-31 renal, 67.2%; with TK-10 renal, 78.9%; with ACHN renal, 87.1%. The growth is 80.6% with CAKI-1 renal; 62.1% in the assay with A498 renal; 98.3% in the assay with CCRF-CEM leukemia; 90.5% with MOLT-4 leukemia; 80.9% in the assay with SR leukemia; 67.7% with RPMI-8226 leukemia. Further, the growth with OVCAR-8 ovarian is 86.1%; in the assay with OVCAR-5 ovarian, 106%; with OVCAR-4 ovarian, 56.9%; in the assay with SK-OV-3 ovarian, 98.5%; in the assay with IGROV1 ovarian it was 86.7%; in the assay on OVCAR-3 ovarian it was 84.2%. Further, the growth in the assay on HS 578T breast is 104%; in the assay on NCI/ADR-RES ovarian, 79%.
On to `CC1OC(n2c3ccccc3c3c4c(c5c6ccccc6[nH]c5c32)C(=O)N(CCN[C@H]2CCC[C@@H]2N)C4=O)CC(O)C1O` (stereo partly specified), for which the growth in the assay on SK-MEL-2 melanoma was 74.5%; in the assay with EKVX NSCLC, 45.9%; in the assay with SN12C renal it was 17.9%; in the assay on UO-31 renal, 66.8%; in the assay on TK-10 renal it was 52.8%; with ACHN renal, 45.6%. For the same compound, the growth in the assay on CAKI-1 renal was 85.7%; in the assay with A498 renal it was 77.9%; in the assay with CCRF-CEM leukemia it was 27.1%; in the assay with MOLT-4 leukemia, 7.62% (active); in the assay on SR leukemia it was -1.11% (active); in the assay with RPMI-8226 leukemia, 4.77% (active). In addition, the growth in the assay on OVCAR-8 ovarian is 27.7%; in the assay with OVCAR-5 ovarian, 80.4%; with OVCAR-4 ovarian it was 34.9%; in the assay with SK-OV-3 ovarian it was 40.7%; in the assay on IGROV1 ovarian, 36.4%; with OVCAR-3 ovarian it was 52.7%. Moreover, the growth in the assay on HS 578T breast is 52.3%; in the assay on NCI/ADR-RES ovarian, 88.2%.
